Only some compounds are listed: those with a hit (about 6.8% of all), similar ones and a draw of the others.
Fluor 339 460 = intrinsic fluorescence of library compounds, ex339/em460 – biochemical, MLSMR library, data from DPM-DC assay, artefact control, profiling panel | compound autofluorescence, ex339/em460 nm, NADH buffer; stronger effect = higher value; 1 = no-compound wells, NADH background | fluorescence fold increase at 10 µM | 5.5% of 65,000 active;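 active = at 10 µM, mean starting fluorescence two-fold or more over control wells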;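 note: signal is the first read of a kinetic run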
Spn PMK inh = S. pneumoniae PMK inhibitors, primary screen, biochemical, mevalonate pathway, pilot trial included | purified PMK, PK/LDH-coupled NADH absorbance 340 nm | inhibition, % at 10 µM | 0.49% of 65,000 active | AID 539, 2006;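 active = top-ranked compounds by inhibition in the single 10 µM screen, taking a fixed number of the strongest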
Spn DPM-DC inh = S. pneumoniae DPM-DC inhibitors, primary screen, biochemical, PK/LDH-coupled NADH fluorescence. diphosphomevalonate decarboxylase (Streptococcus pneumoniae D39). purified DPM-DC. calls only at 10 µM. 0.49% of 65,000 active;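 active = the 320 compounds with the highest percent inhibition in the single-dose primary screen, excluding strongly autofluorescent ones, cut at about 32% in these data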;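 note: kinetic rate of NADH fluorescence loss reporting ADP formed by the decarboxylase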
A340 absorber = compound light absorbance at 340 nm, profiling panel, artefact control, biochemical, MLSMR library, data from PS, PMK, MK assays. compound absorbance at 340 nm, fold over control. fold change at 10 µM. 65,000 tested, under 10 active;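 active = at 10 µM dose, initial 340 nm absorbance at least 2 fold that of control wells; inactive = change under 2 fold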;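 note: initial absorbance extrapolated from kinetic A340 decline of NADH oxidation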
Spn MK inh = S. pneumoniae MK inhibitors, primary screen, biochemical, PK/LDH-coupled NADH absorbance; inhibition, % at 10 µM; mevalonate kinase [Streptococcus pneumoniae D39]; purified MK, PK/LDH-coupled NADH absorbance 340 nm; 0.48% of 65,000 active; AID 555, 2006;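 active = ranked among the strongest by inhibition in the single 10 µM screen, a fixed top-ranked set picked for dose follow-up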
NADH enzymes = inhibitors of PK/LDH coupling enzymes, profiling panel, artefact control, biochemical, MLSMR library; IC50, µM (highest dose often 10 µM); coupled PK/LDH NADH assays, four targets; 0.02% of 65,000 active;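 active = single-dose screening hits from any of four coupled enzyme assays that gave an IC50 when retested across doses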;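 note: the DPM-DC format reads NADH fluorescence rather than 340 nm absorbance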
Hits are given with their value; n = inactive; x = no result given; + = active, no number; ! = not confirmed by another sample.

SMILES	Fluor 339 460	Spn PMK inh	Spn DPM-DC inh	A340 absorber	Spn MK inh	NADH enzymes
COc1cc(NS(C)(=O)=O)c(OC)cc1NC(=O)c1cccc(F)c1	n	n	n	n	n	n
COc1ccccc1N(C(=O)c1snc(C(N)=O)c1N)C(C(=O)NCCC(C)C)c1ccco1 (centres undefined)	2.5	n	n	n	n	n
COc1ccc(C(=O)c2oc3ccccc3c2N)cc1	n	n	n	n	n	n
CN1CCN(S(=O)(=O)c2ccc3c4c(cccc24)C(=O)N3)CC1	2.1	n	x	n	n	n
O=C(NCCOc1ccccc1)c1ncn[nH]1	n	n	n	n	n	n
COC(=O)CC1SC(=O)NC1=Nc1ccccc1 (centres undefined)	n	n	+	n	n	n
CN1CCN(C(=O)N2CCNC2=O)CC1	n	n	n	n	n	n
CCn1cc(C(=O)NCCCOC)c(=O)c2cc(S(=O)(=O)N(C)C)ccc21	n	n	n	n	n	n
CCOC(=O)C1CCCN(C(=O)C2CCCN(S(C)(=O)=O)C2)C1 (centres undefined)	n	26	n	n	n	n
CCCN(C(=O)c1ccccc1N)c1c(C)n(C)n(-c2ccccc2)c1=O	n	29	n	n	n	n
Cc1ccc(C(=O)N2CCCC(c3nc4c(nnn4Cc4ccccc4)c(=O)[nH]3)C2)cc1 (centres undefined)	n	n	n	n	n	n
CCc1ccc(N(C(C)=O)C2C=CS(=O)(=O)C2)cc1 (centres undefined)	n	n	n	n	n	n
O=C(CN1CCc2ccccc2C1)N1CCN(S(=O)(=O)c2ccccc2)CC1	n	n	n	n	n	n
COc1ccc(C(=O)NCCn2ccc3ccccc32)cc1	n	n	n	n	n	n
CC(C)COC(=O)NCC12C=CC(O1)C1C(=O)N(c3ccc(Cl)cc3)C(=O)C12 (centres undefined)	n	25	n	n	n	n
Cc1cccc(N2C(=O)c3cccc4c(N(C)CCO)ccc(c34)C2=O)c1	2.1	n	x	n	n	n
CCN1CCN(C(=O)c2cn(CCOC)c(=O)c3c2c2ccccc2n3C)CC1	2.8	n	n	n	n	n
Cc1ccc(NC(=O)c2cc(NC(=O)c3ccco3)ccc2N2CCCCC2)cc1	2.1	n	x	n	n	n
Nc1c(C(=O)Nc2ccc(F)cc2)sc2nc(-c3ccco3)ccc12	3.8	n	x	n	n	n
CCOc1ccc2nc(NC(=O)C3CCCN(S(=O)(=O)c4cccs4)C3)sc2c1 (centres undefined)	n	n	n	n	n	n
O=C(c1cc2nc(-c3ccccc3)cc(C(F)(F)F)n2n1)N1CCCC1	n	n	n	n	n	n
CCOC(=O)Nc1nnc(-c2cccc(OC)c2)s1	3.8	n	x	n	n	n
CCOc1ccc(CN2CCNC(=O)C2CC(=O)OC)cc1 (centres undefined)	n	n	n	n	n	n
Cc1cccc(OCc2nc(C#N)c(NCCN(C)C)o2)c1	n	n	n	n	n	n
COc1ccc(N2C(=O)CSC23CCCCC3)cc1	n	n	n	n	n	n
SMILES	Fluor 339 460	Spn PMK inh	Spn DPM-DC inh	A340 absorber	Spn MK inh	NADH enzymes
O=C(O)CCc1ccc(-c2cccs2)n1CC1CCCO1 (centres undefined)	3	n	n	n	n	n
CC(C)c1cc(C(F)(F)F)n2nc(C(=O)Nc3ccc4c(c3)OCO4)cc2n1	n	n	n	n	n	n
CCC(=O)Nc1ccc(C(=O)c2ccccc2)cc1	n	n	n	n	n	n
Cc1ccc2oc(=O)c3cc(C(=O)N4CCN(c5ncccn5)CC4)sc3c2c1	2.1	n	x	n	n	n
CCOC(=O)N1CCN(C(=O)CS(=O)(=O)c2cn(Cc3ccc(F)cc3)c3ccccc23)CC1	n	n	n	n	n	n
COc1ccccc1-c1coc2c(CN3CCN(CCO)CC3)c(O)ccc2c1=O	3	n	x	n	n	n
O=C(CCc1nc2ccccc2c(=O)[nH]1)OCC(=O)N1CCN(S(=O)(=O)c2ccccc2)CC1	n	28	n	n	n	n
Cc1ccc2nc(-c3ccc(NC(=O)c4ccco4)cc3)[nH]c2c1	n	n	n	n	n	n
O=C(C(c1ccccc1)c1ccccc1)N1CCN(Cc2ccncc2)CC1	n	n	n	n	n	n
CCOC(=O)c1[nH]c2ccc(F)cc2c1NC(=O)CN1CCc2cc(OC)c(OC)cc2C1	n	n	n	n	n	n
Cc1ccc(-n2c(=O)c(C#N)cc3c(=O)n4ccccc4nc32)cc1	3.3	n	x	n	n	n
CCOC(=O)c1nc2sc(C)c(C)c2c(=O)[nH]1	3.7	n	x	n	n	n
O=c1oc2c(CN3CCCCCC3)c(O)ccc2cc1-c1nc2ccccc2[nH]1	4.7	n	x	n	n	n
N#CCSc1nnc(-c2ccccc2O)n1CCc1ccccc1	n	n	n	n	n	n
N#CC1=C(SCC(=O)NC23CC4CC(CC(C4)C2)C3)NC(=O)C(C#N)C12CCCCC2 (centres undefined)	n	n	n	n	n	n
CCOc1ccccc1N1CCN(S(=O)(=O)c2ccc3c4c(cccc24)C(=O)N3)CC1	n	n	n	n	n	n
O=C1C(=O)N(CCN2CCOCC2)C(c2ccncc2)/C1=C(/O)c1ccc2c(c1)OCO2 (centres undefined)	n	n	n	n	79	n
CCC(=O)Nc1ccc(-c2nnc(-c3ccccc3)o2)cc1	2.4	n	x	n	n	n
COc1ccccc1-c1ccc(=O)n(CC(=O)NC(C)(C)C)n1	n	n	n	n	n	n
CCOc1ccccc1N(C(=O)c1snc(C(N)=O)c1N)C(C(=O)NCCC(C)C)c1ccco1 (centres undefined)	n	n	n	n	n	n
CCN(CC)C(=O)NC1CC2CCCC(C1)N2Cc1ccccc1 (centres undefined)	n	27.0	n	n	n	n
CCCN(CCC)C(=O)c1ccc2c(c1)N(Cc1ccccc1)C(=O)CS2=O (centres undefined)	n	n	n	n	n	n
CCOC(=O)C(C(=O)OCC)C(=O)c1cc(OC)c(OC)c(OC)c1	n	n	n	n	n	n
COc1ccc(S(=O)(=O)N2CCN(C(=O)COc3ccc4c(C)cc(=O)oc4c3)CC2)cc1	2.6	n	n	n	n	n
CCOc1ccc2nc(NCCNC(=O)Nc3ccccc3)c(C#N)cc2c1	n	n	n	n	n	n
COc1ccc(OCCC(=O)Nc2cc(C)on2)cc1	n	n	n	n	n	n
Nc1ccc(-c2nc3c(Cl)cc(N)cc3[nH]2)cc1	4.9	n	x	n	n	n
Cc1nc2c(c(=O)n1CC1CCCO1)c1nc3ccccc3nc1n2CCC(C)C (centres undefined)	2.3	n	x	n	n	n

Assay outcomes from PubChem BioAssay.
